From PubChem BioAssay
Calls of active or inactive are those of the source.

Tests used:
[1] = test system: PRMT1 (protein arginine N-methyltransferase 1); assay: PRMT1 binders on small-molecule microarrays, primary screen, biochemical, small-molecule microarray, 635 nm fluorescence (AID 1088); conditions: small-molecule microarray binding, higher = more signal;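 also: binding of Prmt1 protein to compounds spotted on small-molecule microarray slides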
[2] = yeast growth modulation, basal conditions, primary screen, YJM789 clinical isolate, OD600, 24 h (AID 1089);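 also: growth of clinical yeast isolate S. cerevisiae YJM 789 seeded 1000 cells per well; test concentration not given here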; conditions: S. cerevisiae YJM789 growth, higher = more signal, called active from +8 up or from −8 down
[3] = fission yeast growth modulation, primary screen, strain 972, OD600, 24 h, no modulator (AID 1090);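 also: basal condition with compound alone and no growth modifier present; test concentration not given here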; conditions: S. pombe 972 growth, higher = more signal, called active from +8 up or from −8 down
[4] = S. cerevisiae growth modulation with rapamycin, primary screen, strain BY4716, OD600, 96 h (AID 1091); conditions: higher = more signal, called active from +8 up or from −8 down; also: test concentration not given here
[5] = biological target: Torsin-1A-interacting protein 2 (Homo sapiens) (UniProt Q8NFQ8); assay: LULL1 binders on small-molecule microarray, primary screen, cell lysate, human LULL1 lysate, 635/667 nm fluorescence (AID 1092); conditions: hLULL1 lysate binding, 635 nm fluorescence, higher = more signal;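 also: probe is lysate of COS7 cells overexpressing human LULL1; score merges per-feature 667 nm fluorescence with signal-to-noise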
Chain of Torsin-1A-interacting protein 2 (Homo sapiens) (Q8NFQ8 whole entry, looked up): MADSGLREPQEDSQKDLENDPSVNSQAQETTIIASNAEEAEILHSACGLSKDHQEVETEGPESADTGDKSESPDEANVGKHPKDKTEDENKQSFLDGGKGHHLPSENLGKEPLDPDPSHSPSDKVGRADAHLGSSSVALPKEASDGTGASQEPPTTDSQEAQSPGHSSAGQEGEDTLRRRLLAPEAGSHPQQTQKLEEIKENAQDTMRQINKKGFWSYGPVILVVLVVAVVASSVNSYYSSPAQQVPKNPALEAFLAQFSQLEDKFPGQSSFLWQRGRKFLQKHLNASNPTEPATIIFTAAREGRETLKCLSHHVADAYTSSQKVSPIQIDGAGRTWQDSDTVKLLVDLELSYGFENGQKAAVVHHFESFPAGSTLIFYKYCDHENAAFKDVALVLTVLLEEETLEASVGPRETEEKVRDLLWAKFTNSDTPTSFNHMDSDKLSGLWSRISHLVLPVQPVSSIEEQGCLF

[6] = E. coli growth modulation, two-sided OD650, primary screen, E. coli filamentation project, strain DRC41, 24 h (AID 1093); conditions: OD650, 24 h, higher = more signal, called active from +8 up or from −8 down;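 also: MC1000 strain lacking acrAB efflux and sulA so SOS filamentation is blocked; test concentration not given here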
[7] = small-molecule microarray binders of probe aLefty2, primary screen, biochemical, biotinylated probe, 635/667 nm fluorescence (AID 1094); conditions: higher = more signal;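 also: score merges spot fluorescence near 667 nm with spot signal-to-noise ratio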
[8] = test system: Noggin (protein binding on small-molecule microarray); assay: Noggin binders on small-molecule microarray, primary screen, biochemical, 635/667 nm fluorescence (AID 1095); conditions: 635 nm fluorescence, higher = more signal;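 also: score merges 667 nm feature fluorescence with signal to noise over triplicate slides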
[9] = biological target: Neurogenic locus notch homolog protein 3 (Homo sapiens) (UniProt Q9UM47); assay: NOTCH3 binders on small-molecule microarray, primary screen, biochemical, 635/667 nm fluorescence (AID 1096); conditions: NOTCH3 binding, 635 nm fluorescence, higher = more signal
Chain of Neurogenic locus notch homolog protein 3 (Homo sapiens) (Q9UM47 whole entry, looked up): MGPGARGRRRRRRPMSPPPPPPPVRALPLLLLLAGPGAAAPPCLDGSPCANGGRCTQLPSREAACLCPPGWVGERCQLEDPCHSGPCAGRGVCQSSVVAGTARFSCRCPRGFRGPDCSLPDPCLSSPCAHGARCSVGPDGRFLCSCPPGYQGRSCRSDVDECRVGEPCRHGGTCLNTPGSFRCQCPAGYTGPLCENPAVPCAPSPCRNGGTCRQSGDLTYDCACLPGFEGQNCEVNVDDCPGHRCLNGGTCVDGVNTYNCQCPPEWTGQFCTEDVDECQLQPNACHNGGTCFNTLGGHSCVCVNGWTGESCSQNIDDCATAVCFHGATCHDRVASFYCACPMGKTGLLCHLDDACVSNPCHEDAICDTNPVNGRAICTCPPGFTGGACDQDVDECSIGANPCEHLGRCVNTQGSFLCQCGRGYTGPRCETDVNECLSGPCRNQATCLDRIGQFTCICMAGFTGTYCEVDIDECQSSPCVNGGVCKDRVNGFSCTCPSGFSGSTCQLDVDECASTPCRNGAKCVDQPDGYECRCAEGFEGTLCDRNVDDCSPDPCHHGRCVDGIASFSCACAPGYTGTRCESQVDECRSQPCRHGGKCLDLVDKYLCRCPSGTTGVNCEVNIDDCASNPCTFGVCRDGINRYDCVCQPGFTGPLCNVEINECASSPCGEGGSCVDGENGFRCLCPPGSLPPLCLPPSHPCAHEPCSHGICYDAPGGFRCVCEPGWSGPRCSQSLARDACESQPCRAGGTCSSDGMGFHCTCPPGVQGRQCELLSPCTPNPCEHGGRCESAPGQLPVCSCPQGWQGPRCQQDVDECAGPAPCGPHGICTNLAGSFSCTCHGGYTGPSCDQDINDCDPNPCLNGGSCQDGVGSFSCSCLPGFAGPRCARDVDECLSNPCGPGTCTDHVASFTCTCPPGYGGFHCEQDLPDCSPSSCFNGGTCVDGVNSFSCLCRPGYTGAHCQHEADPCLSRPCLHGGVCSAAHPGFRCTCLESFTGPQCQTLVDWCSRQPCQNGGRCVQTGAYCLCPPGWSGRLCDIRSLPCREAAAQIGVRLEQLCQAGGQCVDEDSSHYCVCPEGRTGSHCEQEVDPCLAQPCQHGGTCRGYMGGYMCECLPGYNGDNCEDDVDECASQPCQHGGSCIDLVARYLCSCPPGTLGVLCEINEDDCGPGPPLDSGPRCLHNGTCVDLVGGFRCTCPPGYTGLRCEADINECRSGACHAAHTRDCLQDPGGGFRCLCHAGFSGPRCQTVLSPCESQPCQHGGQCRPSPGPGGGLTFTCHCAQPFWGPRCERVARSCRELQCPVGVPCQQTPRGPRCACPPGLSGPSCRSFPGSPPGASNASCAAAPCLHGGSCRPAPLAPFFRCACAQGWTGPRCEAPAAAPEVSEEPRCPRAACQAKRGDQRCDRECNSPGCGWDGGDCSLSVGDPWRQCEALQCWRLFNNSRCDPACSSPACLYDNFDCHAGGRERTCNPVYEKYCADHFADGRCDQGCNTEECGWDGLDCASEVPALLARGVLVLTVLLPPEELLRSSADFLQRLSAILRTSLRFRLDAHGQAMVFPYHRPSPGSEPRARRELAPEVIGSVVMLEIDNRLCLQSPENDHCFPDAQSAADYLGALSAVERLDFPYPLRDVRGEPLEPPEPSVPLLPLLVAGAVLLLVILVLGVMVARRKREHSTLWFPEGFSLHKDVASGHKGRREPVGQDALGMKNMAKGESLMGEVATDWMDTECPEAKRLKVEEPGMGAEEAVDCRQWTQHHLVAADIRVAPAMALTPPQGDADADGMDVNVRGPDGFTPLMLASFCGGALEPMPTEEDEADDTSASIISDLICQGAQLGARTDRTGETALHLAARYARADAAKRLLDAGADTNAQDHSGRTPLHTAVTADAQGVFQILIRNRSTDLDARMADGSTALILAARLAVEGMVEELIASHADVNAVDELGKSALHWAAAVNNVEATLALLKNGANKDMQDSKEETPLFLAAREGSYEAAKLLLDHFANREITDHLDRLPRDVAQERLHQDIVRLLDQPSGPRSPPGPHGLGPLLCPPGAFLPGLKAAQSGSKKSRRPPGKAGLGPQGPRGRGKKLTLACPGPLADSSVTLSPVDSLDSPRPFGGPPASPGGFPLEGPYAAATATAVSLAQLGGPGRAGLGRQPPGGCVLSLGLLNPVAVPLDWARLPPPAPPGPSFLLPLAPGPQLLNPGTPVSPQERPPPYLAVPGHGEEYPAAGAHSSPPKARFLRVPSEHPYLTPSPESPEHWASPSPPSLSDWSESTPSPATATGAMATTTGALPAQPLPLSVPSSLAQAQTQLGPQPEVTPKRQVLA

[10] = small-molecule microarray binders of probe aEGFR, primary screen, biochemical, biotinylated probe, 635/667 nm fluorescence (AID 1097); conditions: higher = more signal;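 also: probe is a biotinylated anti-EGFR antibody binding compounds printed on slides; score combines fluorescence near 667 nm and signal to noise of each spot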
[11] = test system: Plasmodium falciparum Sir2 (PF13_0152, Sir2A); assay: pfSir2 binders on small-molecule microarrays, primary screen, biochemical, small-molecule microarray, 635 nm fluorescence (AID 1098); conditions: small-molecule microarray binding, fluorescence 635 nm; higher = more signal;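 also: score merges spot fluorescence intensity with its signal-to-noise ratio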
[12] = small-molecule microarray binders of probe aDKK1, primary screen, biochemical, biotinylated probe, 635/667 nm fluorescence (AID 1099); conditions: higher = more signal;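 also: score merges 667nm spot fluorescence with signal to noise across triplicate slides; reference of the scale not given here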
[13] = small-molecule microarray binders of probe aCHRDL2, primary screen, biochemical, biotinylated probe, 635/667 nm fluorescence (AID 1100); conditions: higher = more signal
[14] = splicing luciferase reporter signal modulators, primary screen, spliceosome inhibition project, cell-based, HEK293, splice +/- reporter (AID 1101); conditions: luminescence, 24 h, higher = more signal, called active from +8 up or from −8 down;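 also: HEK293 cells carrying a splicing-competent luciferase reporter gene; test concentration not given here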
[15] = biological target: Fibroblast growth factor 10 (Homo sapiens) (UniProt O15520); assay: FGF10 binders on small-molecule microarrays, primary screen, biochemical, small-molecule microarray, 635 nm fluorescence (AID 1102); conditions: FGF10 binding, fluorescence 635 nm, higher = more signal
Chain of Fibroblast growth factor 10 (Homo sapiens) (O15520 whole entry, looked up): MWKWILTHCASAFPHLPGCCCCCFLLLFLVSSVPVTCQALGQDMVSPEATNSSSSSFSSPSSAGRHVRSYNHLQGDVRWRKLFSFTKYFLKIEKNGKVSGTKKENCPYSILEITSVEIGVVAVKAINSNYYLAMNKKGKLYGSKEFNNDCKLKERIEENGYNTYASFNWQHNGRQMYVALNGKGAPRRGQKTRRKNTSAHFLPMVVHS

[16] = test system: glycogen synthase kinase-3 (GSK3A per assay name; protocol says GSK3B); assay: GSK3 binders on small-molecule microarrays, primary screen, biochemical, small-molecule microarray, 635 nm fluorescence, GSK3A (AID 1103); conditions: small-molecule microarray binding, fluorescence 635 nm; higher = more signal; also: the record names both GSK3A and GSK3B
[17] = biological target: Epidermal growth factor receptor (Homo sapiens) (UniProt P00533); assay: EGFR binders on small-molecule microarrays, primary screen, biochemical, small-molecule microarray, 635 nm fluorescence (AID 1104); conditions: EGFR binding, higher = more signal;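 also: score merges 667 nm emission intensity with spot signal to noise over triplicate slides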
Chain of Epidermal growth factor receptor (Homo sapiens) (P00533 whole entry, looked up): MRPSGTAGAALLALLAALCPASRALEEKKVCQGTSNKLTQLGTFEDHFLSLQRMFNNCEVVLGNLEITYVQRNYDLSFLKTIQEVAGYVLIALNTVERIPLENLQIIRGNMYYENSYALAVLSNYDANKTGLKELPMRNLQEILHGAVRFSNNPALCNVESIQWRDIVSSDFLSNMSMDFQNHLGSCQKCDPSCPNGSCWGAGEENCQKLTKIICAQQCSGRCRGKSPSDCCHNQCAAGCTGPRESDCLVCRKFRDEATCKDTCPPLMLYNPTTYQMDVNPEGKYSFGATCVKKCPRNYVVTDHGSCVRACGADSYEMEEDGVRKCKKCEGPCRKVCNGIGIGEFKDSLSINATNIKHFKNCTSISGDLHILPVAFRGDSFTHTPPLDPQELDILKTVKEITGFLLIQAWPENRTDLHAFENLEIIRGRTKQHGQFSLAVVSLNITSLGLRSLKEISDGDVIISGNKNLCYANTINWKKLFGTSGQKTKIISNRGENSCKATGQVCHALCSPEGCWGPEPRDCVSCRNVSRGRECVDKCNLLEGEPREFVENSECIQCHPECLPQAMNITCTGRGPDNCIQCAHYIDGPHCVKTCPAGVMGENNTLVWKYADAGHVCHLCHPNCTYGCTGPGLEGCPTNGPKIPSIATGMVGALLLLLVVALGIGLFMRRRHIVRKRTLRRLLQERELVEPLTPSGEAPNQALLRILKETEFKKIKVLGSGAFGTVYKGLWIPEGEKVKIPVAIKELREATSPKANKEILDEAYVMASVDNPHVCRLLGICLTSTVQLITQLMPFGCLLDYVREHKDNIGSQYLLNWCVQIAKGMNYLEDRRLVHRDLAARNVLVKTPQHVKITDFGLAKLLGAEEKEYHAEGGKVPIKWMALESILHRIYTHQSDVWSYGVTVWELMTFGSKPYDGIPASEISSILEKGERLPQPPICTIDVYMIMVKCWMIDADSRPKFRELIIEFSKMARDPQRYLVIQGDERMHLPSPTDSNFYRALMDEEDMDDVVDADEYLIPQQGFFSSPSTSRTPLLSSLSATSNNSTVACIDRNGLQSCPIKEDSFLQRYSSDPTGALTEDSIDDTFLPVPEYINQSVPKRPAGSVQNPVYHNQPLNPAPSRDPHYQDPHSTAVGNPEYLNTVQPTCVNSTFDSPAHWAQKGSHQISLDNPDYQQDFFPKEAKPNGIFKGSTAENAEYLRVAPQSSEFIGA

[18] = biological target: Follistatin-related protein 3 (Homo sapiens) (UniProt O95633); assay: FSTL3 binders on small-molecule microarrays, primary screen, biochemical, small-molecule microarray, 635 nm fluorescence (AID 1105); conditions: FSTL3 binding, higher = more signal;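 also: score merges emission near 667 nm and signal to noise per printed spot across three slides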
Chain of Follistatin-related protein 3 (Homo sapiens) (O95633 whole entry, looked up): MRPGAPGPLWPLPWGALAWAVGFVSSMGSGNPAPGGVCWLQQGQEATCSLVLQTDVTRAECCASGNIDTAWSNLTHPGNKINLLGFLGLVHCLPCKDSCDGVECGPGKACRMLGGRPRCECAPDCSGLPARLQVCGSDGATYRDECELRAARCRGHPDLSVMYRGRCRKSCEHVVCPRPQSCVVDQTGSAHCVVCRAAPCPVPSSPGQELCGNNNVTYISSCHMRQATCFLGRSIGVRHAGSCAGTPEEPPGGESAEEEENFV

[19] = biological target: Dickkopf-related protein 1 (Homo sapiens) (UniProt O94907); assay: DKK1 binders on small-molecule microarrays, primary screen, biochemical, small-molecule microarray, 635 nm fluorescence scan (AID 1106); conditions: DKK1 binding, higher = more signal;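 also: score merges emission near 667 nm with signal to noise over three replicate slides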
Chain of Dickkopf-related protein 1 (Homo sapiens) (O94907 whole entry, looked up): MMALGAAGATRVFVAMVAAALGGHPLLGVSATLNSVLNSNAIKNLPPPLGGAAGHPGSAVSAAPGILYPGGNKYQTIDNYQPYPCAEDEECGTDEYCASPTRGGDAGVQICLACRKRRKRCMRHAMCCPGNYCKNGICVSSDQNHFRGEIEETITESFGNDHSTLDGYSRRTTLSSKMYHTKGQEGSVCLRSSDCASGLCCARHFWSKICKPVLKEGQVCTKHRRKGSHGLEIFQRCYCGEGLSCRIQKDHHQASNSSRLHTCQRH

[20] = test system: Inhibin beta A chain (activin A); assay: INHBA (activin A) binders on microarrays, primary screen, biochemical, small-molecule microarray, 635 nm fluorescence scan (AID 1107); conditions: small-molecule microarray binding, higher = more signal;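 also: mouse activin A protein probed at 4.33 µg/mL on printed slides; score merges bound-protein fluorescence near 667 nm with spot signal-to-noise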

Row | SMILES | composite z-score [1] | z-score [2] | z-score [3] | z-score [4] | composite z-score [5] | z-score [6] | composite z-score [7] | composite z-score [8] | composite z-score [9] | composite z-score [10] | composite z-score [11] | composite z-score [12] | composite z-score [13] | z-score [14] | composite z-score [15] | composite z-score [16] | composite z-score [17] | composite z-score [18] | composite z-score [19] | composite z-score [20]
1 | COC(=O)[C@@]1(Cc2ccc(F)cc2)[C@H]2c3cc(C(=O)N4CCCC4)n(Cc4ccc(Cl)c(C(F)(F)F)c4)c3C[C@H]2CN1C(=O)c1ccccc1 | 0.444 | 0.307 (inactive) | 2.12 (inactive) | 3.84 (inactive) | 3.26 | -0.482 (inactive) | 1.12 | -0.21 | 1.07 | 0.915 | 1.11 | 2.11 | 1.58 | -0.767 (inactive) | 0.879 | 0.864 | 0.477 | 1.18 | -0.652 | 0.864
2 | CC(C)C(CO)N1C(=O)[C@@H]2[C@H]3C(=O)OCC=C[C@H]3OC23C=CCN(c2ccc4ccccc4c2)C(=O)[C@@H]13 (stereo not given in full) | -0.382 | 0.523 (inactive) | -0.494 (inactive) | 1.17 (inactive) | 0.607 | 0.0732 (inactive) | -0.192 | -1.21 | -0.319 | -0.127 | 0.233 | -0.387 | 0.343 | 0.0617 (inactive) | -0.617 | -1.15 | -1.04 | -1.3 | -0.688 | -0.141
3 | CN(C)CCCCCCNC(=O)[C@@H]1C[C@@H]2C(=O)N[C@@H](Cc3ccccc3)C(=O)N2[C@@H]1c1cccc(OCCO)c1 | 1.55 | -1.49 (inactive) | -1.07 (inactive) | -0.567 (inactive) | 2.67 | 0.698 (inactive) | 0.0498 | 1.05 | 1.13 | -0.0492 | 1.12 | 0.182 | 0.635 | -0.326 (inactive) | 0.393 | 1.31 | 0.464 | 0.721 | 0.872 | 0.728
4 | O=C1O[C@@H](c2ccccc2)[C@@H](c2ccccc2)N2[C@@H](c3ccc(O)cc3)[C@]3(C(=O)Nc4ccccc43)[C@@H](C(=O)N3CCCCCCC3)[C@H]12 | 1.54 | 0.964 (inactive) | 0.295 (inactive) | 1.9 (inactive) | 4.32 | 0.271 (inactive) | 1.54 | 0.589 | 0.896 | 1.13 | 2.02 | 2.5 | 1.53 | -1.29 (inactive) | 1.03 | 1.32 | 1.27 | 1.58 | 1.56 | 1.98
